GALK inh: qHTS Assay for Inhibitors of Human Galactokinase (GALK): NCGC Sytravon Library Screen. AID 1347072, 2019. 44,000 tested, under 10 active. P51570. recombinant GALK, Kinase-Glo ATP luminescence, 1 h. Potency, µM (highest dose often 57.5 µM), for inactives: at the top dose activity, negative = inhibition, actives largely listed as inhibitors;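 note: plate controls were full GALK reaction for no effect and reaction lacking GALK for full effect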
Target sequence (P51570 whole entry, looked up): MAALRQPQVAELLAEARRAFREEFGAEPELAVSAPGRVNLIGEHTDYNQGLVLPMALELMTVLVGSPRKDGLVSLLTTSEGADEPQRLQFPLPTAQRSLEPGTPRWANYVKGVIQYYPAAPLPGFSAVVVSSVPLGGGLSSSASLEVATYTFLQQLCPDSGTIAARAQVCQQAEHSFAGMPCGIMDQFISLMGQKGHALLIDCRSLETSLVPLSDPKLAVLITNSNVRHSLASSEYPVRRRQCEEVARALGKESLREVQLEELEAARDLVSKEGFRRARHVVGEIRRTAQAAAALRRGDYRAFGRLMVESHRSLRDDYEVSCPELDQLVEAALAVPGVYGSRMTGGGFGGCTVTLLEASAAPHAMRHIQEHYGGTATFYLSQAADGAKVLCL
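5 nM GALK with 35 µM ATP and 100 µM galactose in HEPES pH 8.0, MgCl2, NaCl, DTT, BSA; 1 h RT reaction, remaining ATP detected by Kinase-Glo Plus luminescence after 10 min; qHTS concentration series.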
TSG101-PTAP inh: qHTS Validation Assay for Inhibitors of HIV-1 Budding by Blocking the Interaction of PTAP/TSG101: Sytravon Library Screen; Fluorescence polarization, FITC-PTAP peptide/Tsg101, 20 min; Tumor susceptibility gene 101 protein (Homo sapiens), Q99816; Potency, µM (doses to about 115 µM), usual class: inhibitors; 44,000 tested, under 10 active; AID 1347069, 2019; note: potency is the fitted concentration of half-maximal effect; 0% is about no effect
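Steps: Tsg101 binding domain (10 uM final) in HEPES pH 7.5/NaCl/Tween 20/EDTA/TCEP; add compound; add FITC-PTAP peptide (50 nM final); incubate 20 min r.t.; read polarization.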
B2AR arrestin ag: qHTS assay of beta-arrestin-biased ligands of beta2-adrenergic receptor: NCGC Sytravon Library Screen. Beta-2 adrenergic receptor (Homo sapiens), P07550. HTLA Tango cells, beta-arrestin recruitment, luciferase luminescence, 18 h. 44,000 tested, under 10 active. Potency, µM (series often up to 46.1 µM), actives largely listed as activators;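 note: potency is the fitted concentration of half-maximal effect; 0% = DMSO and full agonism = EC100 isoproterenol or metaproterenol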
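First, Tango cells carrying beta2-AR and beta-arrestin fusions received compound up to 46 microM. After 18 hr at 37 degrees C, luciferase substrate was added for 15 minutes, then luminescence gave %Activity for curve fitting.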
GALC G270D up: A Novel Cell-Based Assay to Identify Small Molecules for B -Galactocerebrosidase. P54803. 145M-Twi-hGALC-G270D cells (Twitcher mouse brain line with human GALC G270D), HMU-beta-Gal fluorescence, 48 h. Potency, µM (top dose mostly 57.5 µM), most hits filed as activators. hit rate 0.1% among 45,000. AID 1159614, 2016; note: potency is the fitted concentration of half-maximal effect; 0% is about no effect; nearly all actives have a fitted effect of over 65% in size
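Live 145M-Twi cells (Twitcher mouse brain-derived, GALC-null) stably expressing human GALC-G270D, with a wild-type GALC line, were compound-treated. Residual GALC activity was then read as fluorescence from 0.1 mM final HMU-β-gal at pH 5.2; higher signal means activation.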
NTMT1 inhibitor: Primary qHTS for Inhibitors of N-terminal methyltransferase 1 (NTMT1): MTaseGlo Assay | Potency, µM (titrated, usually from 114 µM), inactives show top-dose activity change, negative = inhibition, most hits filed as inhibitors | AID 1645870, 2021 | NTMT1 MTase-Glo SAH luminescence, purified enzyme | hit rate 2.5% among 59,000 | N-terminal Xaa-Pro-Lys N-methyltransferase 1 (Homo sapiens), Q9BV86;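 note: potency is the fitted concentration of half-maximal effect; plate controls were DMSO vehicle for no effect and no enzyme for full effect; nearly all actives have a fitted effect of over 65% in size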
Target sequence (Q9BV86 whole entry, looked up): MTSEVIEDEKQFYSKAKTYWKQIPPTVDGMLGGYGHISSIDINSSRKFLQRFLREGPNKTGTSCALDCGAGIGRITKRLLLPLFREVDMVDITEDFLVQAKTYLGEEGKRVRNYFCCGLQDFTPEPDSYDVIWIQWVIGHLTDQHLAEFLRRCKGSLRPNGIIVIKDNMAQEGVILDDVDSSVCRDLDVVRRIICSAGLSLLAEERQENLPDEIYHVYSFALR
FH mod: Identification of activators of human fumarate hydratase by quantitative high-throughput screening; AID 1347055, 2019; Potency, µM (titrated, usually from 79.9 µM), inactives show at the highest dose activity change, negative = inhibition, most hits filed as inhibitors; FH coupled MDH/diaphorase resazurin fluorescence, 15 min; hit rate 0.22% among 54,000; note: potency is the fitted concentration of half-maximal effect; % is set by controls: 0 for no effect and ±100 for the full control effect; the screen sought activators but most active calls are inhibition curves; nearly all actives have a fitted effect of over 45% in size
CLK4 inh: Confirmation Assay for Inhibitors of CDC-like Kinase 4 (Kinase-Glo Assay): SAR round 2. shares compounds with NTMT1 inhibitor. recombinant Clk4, Kinase-Glo ATP luminescence, 4.5 h. Potency, µM (highest dose often 76.9 µM), without a hit: top-dose activity, negative = inhibition, usual class: inhibitors. hit rate 90% among 90. AID 493204, 2011
NNMT inh: Counterscreen qHTS for Inhibitors of N-terminal methyltransferase 1 (NTMT1): NNMT MTaseGlo assay. shares compounds with NTMT1 inhibitor. NNMT MTase-Glo luminescence, SAH detection. Potency, µM (top dose mostly 57.1 µM), inactives show at the top dose activity, negative = inhibition, usual class: inhibitors. hit rate 10% among 120. AID 1645878, 2021
* hit, by the source's call; i = inactive; ? = inconclusive; nt = no result shown; ! = a repeat was not active; [ ] = remark or other dose. This is one part of a sample in which hits are shown more often than they occur. Calls come from the whole dose curve; as a rule, active = well fitted curve in the direction sought with a large enough effect; inconclusive = small, poorly fitted or top-dose-only effect, or another doubt; inactive = no such curve, though single readings can be large; an effect the other way counts as inactive or inconclusive.

SMILES	GALK inh	TSG101-PTAP inh	B2AR arrestin ag	GALC G270D up	NTMT1 inhibitor	FH mod	others
NC(=NCCCCCCN=C(N)/N=C(\N)Nc1ccc(Cl)cc1)/N=C(\N)Nc1ccc(Cl)cc1	nt	nt	nt	i	25µM*!	32%	NNMT inh=?
CC(C)(C)c1ccc(O)c(O)c1	nt	nt	nt	i	4.5µM*	40µM*
COc1cc(C)[nH]c(=O)c1CN1CCc2c(Cl)cc([C@H](OC)C3COC3)c(Cl)c2C1=O	nt	nt	nt	nt	9%	nt
CC/C(=C(/c1ccc(O)cc1)c1ccc(OCCNC)cc1)c1ccccc1	nt	nt	nt	nt	11µM*	nt
Nc1[nH]nc2nnc(-c3c(-c4ccccc4)nn4ccccc34)cc12	nt	nt	nt	nt	8.9µM*	2%	NNMT inh=11µM*
CCC(O)C(C)C1CCC(C(C)C(=O)O)O1 (stereo unspecified)	nt	nt	nt	nt	10%[57.5 µM]	1%
CN[C@@H]1[C@@H](O)[C@@H](O[C@@H]2[C@@H](O)[C@H](O[C@H]3O[C@H](CN)[C@@H](O)[C@H](O)[C@H]3O)[C@@H](N)C[C@H]2NC(=O)[C@@H](O)CN)OC[C@]1(C)O	nt	nt	nt	nt	4%[57.5 µM]	6%
C[C@@H]1CCC2C(C)(C)[C@H](O)[C@H](O)C[C@]2(C)[C@@]12Cc1c(O)cc3c(c1O2)CN(CCCC(=O)O)C3=O (stereo partly specified)	nt	nt	nt	nt	11%[29.8 µM]	7%[53.3 µM]
Cc1ccccc1Cn1c(=O)n(CCCCC(=O)NCc2ccc3c(c2)OCO3)c(=O)c2ccccc21	-4%	i	i	i	15%	-8%
O=Cc1ccc(-c2ccc3ncnc(NCc4cccs4)c3c2)o1	nt	nt	nt	nt	?	nt	CLK4 inh=26µM*
CCOc1ccc(CCNC(=O)c2cc3ccccc3n2Cc2cc(C)cc(C)n2)cc1OCC	nt	nt	nt	nt	11%	nt
CC1=C(C(=O)Nc2cc(Cl)ccc2Cl)C(c2ccco2)C2=C(CCCC2=O)N1 (stereo unspecified)	nt	nt	nt	nt	3%[57.5 µM]	0%
COc1cc(CCc2ccc(OCC=C(C)C)cc2)cc(OC)c1OC	nt	nt	nt	nt	-16%[29.8 µM]	-2%[53.3 µM]	NNMT inh=-17%[38.3 µM]
Cc1cc(N2CCN(C)CC2)nc2ccc(NC(=O)Nc3ccccc3)cc12	-1%	i	i	i	-12%	2%
Cc1cc2oc(=O)c(CC(=O)O)c(C)c2c2occ(-c3ccc(F)cc3)c12	7%	i	i	i	40µM*	-15%
O=C(Nc1sc2c(c1C(=O)Nc1cccc(Cl)c1)CCCC2)c1cccs1	2%	i	i	i	25µM*	9%
CCc1ccc(CCOc2ccc(CC3SC(=O)NC3=O)cc2)nc1 (stereo unspecified)	nt	nt	nt	i	32µM*!	18%[53.3 µM]
CC(C(=O)O)C1CCC2(C)C3C(=O)C=C4C(CCC(=O)C4(C)C)C3(C)CCC12C (stereo unspecified)	nt	nt	nt	nt	10%[29.8 µM]	1%[53.3 µM]
CCn1c2ccccc2c2cc(CNC)ccc21	nt	nt	nt	nt	-6%[57.5 µM]	1%
Cc1nnc(-c2sc(NC(=O)[C@H](C(C)C)n3c(=O)[nH]c4ccccc4c3=O)nc2C)o1	nt	nt	nt	nt	-4%[57.5 µM]	?
OCCCNc1cc(-c2ccnc(Nc3cccc(Cl)c3)n2)ccn1	nt	nt	nt	nt	4.5µM*	-14%	NNMT inh=25µM*
[O-][n+]1ccccc1SSc1cccc[n+]1[O-]	nt	nt	nt	i	5µM*	-7%[20.6 µM]
Cc1ccc(C(=O)/C=C/c2ccccc2)s1	nt	nt	nt	nt	?	-19%
Cc1ccnc(NC(=O)C(C)c2cccc(C(=O)c3ccccc3)c2)c1 (stereo unspecified)	nt	nt	nt	nt	6%[57.5 µM]	-4%
Nc1n[nH]c(N)c1N=Nc1ccc(O)cc1	nt	nt	nt	nt	4%	-15%
SMILES	GALK inh	TSG101-PTAP inh	B2AR arrestin ag	GALC G270D up	NTMT1 inhibitor	FH mod	others
CCn1c(=N)c(C(=O)NC2CCCCC2)cc2c(=O)n3cccc(C)c3nc21	0%	i	i	28µM*	1%	0%
Cc1ccccc1C(=O)N1CCc2cc(-c3ccnc(NC(=O)Cc4ccccc4)n3)ccc21	nt	nt	nt	nt	0%	nt
COc1ccc(Br)cc1CC1C(=O)Nc2ccccc21 (stereo unspecified)	6%	i	i	i	25µM*	-18%
COc1cccc(Nc2ncc3ncc(=O)n(C)c3n2)c1	nt	nt	nt	nt	nt	nt	CLK4 inh=0.92µM*
Oc1cccc(-c2nc(N3CCOCC3)c3oc4ncccc4c3n2)c1	nt	nt	nt	nt	?	-3%
CCCCn1c(CNC(=O)c2ccc(OC)cc2)nnc1SCC(=O)Nc1ccc(OC)cc1	0%	i	i	i	?	-2%
Cc1ccc(-c2nc3cccc(C)n3c2Nc2ccc3c(c2)OCO3)o1	0%	i	i	i	?	-25%
CN(C)CCCNc1ncnc2ccc(-c3ccc4c(c3)OCO4)cc12	nt	nt	nt	nt	?	nt	CLK4 inh=1µM*
Cc1ccc(CN(C)c2ncnc3ccc(-c4ccc(CO)n4C)cc23)o1	nt	nt	nt	nt	nt	nt	CLK4 inh=23µM*
Cc1nc(-c2cccnc2)sc1C(=O)Nc1ccccc1-c1cn2c(CN3CCOCC3)csc2n1	nt	nt	nt	nt	14%	3%
COc1ccc(OC)c(C(=O)CC2(O)C(=O)N(Cc3ccccc3C)c3ccccc32)c1 (stereo unspecified)	2%	i	i	i	?	?
CN(CC1CCCCC1)c1ncnc2ccc(-c3ccc4c(c3)OCO4)cc12	nt	nt	nt	nt	nt	nt	CLK4 inh=0.058µM*
O=C(O)c1cc(N(Cc2ccc(C3CCCCC3)cc2)C(=O)c2ccc(Oc3ccccc3)cc2)ccc1O	nt	nt	nt	nt	32µM*	?	NNMT inh=-19%
